The nature of test [1]: qHTS assay to identify small molecule agonists of the sonic hedgehog signaling (Shh) pathway (AID 1259368; calls by dose curve; further: nearly all actives have a fitted effect of over 15% in size; further: potency means the concentration at half of the fitted maximal effect). The procedure, abridged:
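Mouse fibroblast (NIH/3T3) reporter cells with stably integrated Gli1-Luc were treated 24 hr with compound; firefly luciferase luminescence served as the read-out.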

For test [2], the target named is Estrogen receptor beta (Homo sapiens) (UniProt Q92731). Briefly: qHTS assay to identify small molecule agonists of the estrogen receptor beta (ER-beta) signaling pathway (AID 1259377; active means well fitted activation curve with a large enough effect in the signal ratio in the repeat runs, not every such curve was filed as active; the % refers to the signal ratio). The method in brief:
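Read-out: beta-lactamase FRET fluorescence. Cell line: ER-beta-UAS-bla HEK293T in 2% charcoal-stripped FBS. Exposure: 16 hr at 37C. Substrate step: 2 h at room temperature.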
In general terms: qHTS replaces the single test concentration by a dilution series.

The target is the same in test [3]. Briefly: qHTS assay to identify small molecule antagonists of the estrogen receptor beta (ER-beta) signaling pathway (AID 1259378; active means well fitted inhibition curve with a large enough effect in the signal ratio in the repeat runs, not every such curve was filed as active; the % refers to the signal ratio). The procedure, abridged: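 ER-beta-UAS-bla HEK293T (GripTite) cells in 2% charcoal-stripped FBS medium were preincubated 6 hr at 37C, dosed with compound, then stimulated with 1 nM E2 (final) for 16 hr; beta-lactamase reporter read by B/G FRET fluorescence after 2 hr substrate loading.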

Test [4] is described as follows: qHTS assay to identify small molecule agonists of the androgen receptor (AR) signaling pathway in the presence of an antagonist - cell viability counter screen (AID 1259379). Further: nearly all actives have a fitted effect of over 25% in size. Further: potency means the concentration at half of the fitted maximal effect. The procedure, abridged:
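A CellTiter-Fluor read-out measured viability of MDA-kb2 reporter cells (MMTV promoter with AR and GR response elements). Treatment: nilutamide 3.0uM final with compounds at 15 concentrations, 16 hr, 37C, 0% CO2.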

A short description of test [5]: qHTS assay to identify small molecule agonists of the estrogen receptor beta (ER-beta) signaling pathway - cell viability counter screen (AID 1259380). Further: nearly all actives have a fitted effect of over 30% in size. The procedure, abridged:
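Cells used were ER-beta-UAS-bla HEK293T in medium with 2% charcoal-stripped FBS. They were treated for 16 hr at 37C. Viability came from CellTiter-Glo luminescence.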

Test [6] in a line: qHTS assay to identify small molecule antagonists of the estrogen receptor beta (ER-beta) signaling pathway - cell viability counter screen (AID 1259382). Further: series mostly up to about 92 µM; nearly all actives have a fitted effect of over 55% in size. The procedure, abridged: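 Agonist-stimulated (1nM E2) ER-beta-UAS-bla HEK293T cells are incubated with library compounds for 16 hr at 37C. Cell viability is then assessed in the reporter-assay wells by adding CellTiter-Glo and reading luminescence after 30 min.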

Test [7] addresses Estrogen receptor (Homo sapiens) (UniProt P03372). Briefly: qHTS assay to identify small molecule agonists of the estrogen receptor alpha (ER-alpha) signaling pathway in the presence of an antagonist (AID 1259383; calls by dose curve; further: top concentration of the series differs between compounds; nearly all actives have a fitted effect of over 15% in size). The method in brief: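 Using VM7Luc4E2 cells seeded 24hr before treatment, antagonist ICI-182,780 (10.0nM final) was added, followed by compounds at 15 concentrations. Plates incubated 22hr; ONE-Glo luminescence quantified reporter activity.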

Test [8] can be described thus: qHTS assay to identify small molecule agonists of the estrogen receptor alpha (ER-alpha) signaling pathway in the presence of an antagonist - cell viability counter screen (AID 1259386).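 Further: series mostly up to about 92 µM; cells exposed to compounds for 22 h at 37 °C before the viability read; nearly all actives have a fitted effect of over 30% in size.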 The procedure, abridged:
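ICI-182,780 at 10.0nM final accompanies the compound titration (15 concentrations, 22hr, 37C) on VM7Luc4E2 cells. The CellTiter-Fluor fluorescence readout runs in the same wells as the luciferase assay.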

Test [9] deals with Progesterone receptor (Homo sapiens) (UniProt P06401). As to the kind of experiment: qHTS assay to identify small molecule agonists of the progesterone receptor (PR) signaling pathway (AID 1346784; calls by dose curve; further: nearly all actives have a fitted effect of over 30% in size; further: potency means the concentration at half of the fitted maximal effect). The method in brief:
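Compounds were tested for PR agonism in HEK 293T cells bearing a beta-lactamase gene under UAS control. Treatment lasted 16 hr at 37C; signal came from fluorescence of a FRET substrate.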

For test [10] the target is unchanged. Briefly: qHTS assay to identify small molecule antagonists of the progesterone receptor (PR) signaling pathway (AID 1346795; active means well fitted inhibition curve with a large enough effect in the signal ratio in the repeat runs, not every such curve was filed as active; the % refers to the signal ratio). The procedure, abridged:
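In HEK293T cells bearing the PR-UAS-bla reporter, compound effects on promegestone-driven (1 nM) beta-lactamase expression are assessed after 16 hr using a fluorescent FRET substrate incubated 2 hr at room temperature.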

Test [11] can be described thus: qHTS assay to identify small molecule antagonists of the progesterone receptor (PR) signaling pathway - cell viability counter screen (AID 1346798). Further: series mostly up to about 92 µM; nearly all actives have a fitted effect of over 50% in size. The procedure, abridged:
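Following a 4 hr attachment, PR-UAS-bla HEK293T cells in charcoal-stripped FBS medium were exposed to compounds with R5020 for 16 hr; CellTiter-Glo was added and luminescence read after 30 min at room temperature.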

Test [12] is described as follows: qHTS assay to identify small molecule agonists of the progesterone receptor (PR) signaling pathway - cell viability counter screen (AID 1346799; calls by dose curve; further: nearly all actives have a fitted effect of over 45% in size). The procedure, abridged: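 Here, 3,000 PR-UAS-bla HEK293T cells per well were treated with compounds for 16 hr after a 6 hr preincubation at 37C and 5% CO2; cell viability is the CellTiter-Glo luminescence signal.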
A short description of test [13]: qHTS assay to identify small molecule antagonists of the TGF-beta/Smad signaling pathway - cell viability counter screen (AID 1346824). Further: nearly all actives have a fitted effect of over 50% in size. The procedure, abridged: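 SBE-bla HEK 293T cells were plated overnight at 37 C, then given compounds in DMSO plus TGF-beta1 (added as 0.25 ng/mL solution) for 5 hr. After the bla read, CellTiter-Glo was added to the same wells and luminescence read after 30 min at room temperature.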

The nature of test [14]: qHTS assay to identify small molecule agonists of the TGF-beta/Smad signaling pathway - cell viability counter screen (AID 1346829). Further: top concentration of the series differs between compounds; nearly all actives have a fitted effect of over 45% in size. The procedure, abridged:
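After overnight seating at 37 C and 5% CO2, reporter cells got compounds for 5 hr and FRET substrate for 2 hr; cell viability then came from CellTiter-Glo luminescence.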

The nature of test [15]: qHTS assay to identify small molecule agonists of the TGF-beta/Smad signaling pathway (AID 1346859; active means well fitted activation curve with a large enough effect in the signal ratio in the repeat runs, not every such curve was filed as active; the % refers to the signal ratio; further: series mostly up to about 77 µM). The method in brief: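 Each well held 4,000 SBE-bla HEK 293T cells incubated overnight before compound addition; 5 hr later the cleavable FRET substrate went on for 2 hr at room temperature, and fluorescence was read at two emissions.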
Test [16] deals with Thyrotropin-releasing hormone receptor (Homo sapiens) (UniProt P34981). As to the kind of experiment: qHTS assay to identify small molecule antagonists of the thyrotropin-releasing hormone receptor (TRHR) signaling pathway (AID 1346877; active means well fitted inhibition curve with a large enough effect in the repeat runs, not every such curve was filed as active; further: series mostly up to about 51 µM). The method in brief:
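Screening used HEK293 cells engineered with TRHR, with a brief 5 min room-temperature compound exposure preceding addition of TRH to 1 nM. The read-out was kinetic calcium-dye fluorescence, concentration-response from 15 doses in triplicate.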

The nature of test [17]: qHTS assay to identify small molecule antagonists of the sonic hedgehog signaling (Shh) pathway (AID 1259369; calls by dose curve; further: nearly all actives have a fitted effect of over 45% in size; further: potency means the concentration at half of the fitted maximal effect). The method in brief: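 Conditioned medium drives Shh signalling in 3T3Gli1-Luc cells; compounds in DMSO co-applied, 24hr at 37 C, then luciferase luminescence.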
Test [18] in a line: qHTS assay to identify small molecule agonists or antagonists of the thyroid stimulating hormone receptor (TSHR) signaling pathway - wild type cell line counter screen (AID 1259384; calls by dose curve). The procedure, abridged: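 Wild-type HEK293 cells were plated 18 h at 37 C/5% CO2, pin-dosed with compound plus Ro20-1724 medium, held 30 min at room temperature, then given cAMP-d2 and anti-cAMP-cryptate; fluorescence was read after 1 h. Fifteen concentrations, triplicate.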

For test [19], the target named is Thyrotropin receptor (Homo sapiens) (UniProt P16473). Briefly: qHTS assay to identify small molecule antagonists of the thyroid stimulating hormone receptor (TSHR) signaling pathway (AID 1259385; calls by dose curve; further: nearly all actives have a fitted effect of over 20% in size). The procedure, abridged:
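TSHR-HEK293 cells were plated and held 18 h at 37C/5% CO2, then given compound plus Ro20-1724 and stimulated with TSH at 1.5 ng/mL final. After 30 min at room temperature, cAMP was detected with cAMP-d2/anti-cAMP-cryptate (1 h) by fluorescence.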

Where “and” joins values, the source holds several entries; their conditions need not be identical. Equal values may be shown once. Records with an inconclusive call do not appear. A structure can be active in one record and inactive in another. Calls of active or inactive are those of the source. Unless noted, the call rests on the fitted dose curve; in most records, active means well fitted curve in the direction sought with a large enough effect in the repeat runs; inconclusive means weak or mixed curves; inactive means no such curve, though single readings can be large; an effect the other way counts as inactive or inconclusive.

Chain of Progesterone receptor (Homo sapiens) (P06401 whole entry, looked up): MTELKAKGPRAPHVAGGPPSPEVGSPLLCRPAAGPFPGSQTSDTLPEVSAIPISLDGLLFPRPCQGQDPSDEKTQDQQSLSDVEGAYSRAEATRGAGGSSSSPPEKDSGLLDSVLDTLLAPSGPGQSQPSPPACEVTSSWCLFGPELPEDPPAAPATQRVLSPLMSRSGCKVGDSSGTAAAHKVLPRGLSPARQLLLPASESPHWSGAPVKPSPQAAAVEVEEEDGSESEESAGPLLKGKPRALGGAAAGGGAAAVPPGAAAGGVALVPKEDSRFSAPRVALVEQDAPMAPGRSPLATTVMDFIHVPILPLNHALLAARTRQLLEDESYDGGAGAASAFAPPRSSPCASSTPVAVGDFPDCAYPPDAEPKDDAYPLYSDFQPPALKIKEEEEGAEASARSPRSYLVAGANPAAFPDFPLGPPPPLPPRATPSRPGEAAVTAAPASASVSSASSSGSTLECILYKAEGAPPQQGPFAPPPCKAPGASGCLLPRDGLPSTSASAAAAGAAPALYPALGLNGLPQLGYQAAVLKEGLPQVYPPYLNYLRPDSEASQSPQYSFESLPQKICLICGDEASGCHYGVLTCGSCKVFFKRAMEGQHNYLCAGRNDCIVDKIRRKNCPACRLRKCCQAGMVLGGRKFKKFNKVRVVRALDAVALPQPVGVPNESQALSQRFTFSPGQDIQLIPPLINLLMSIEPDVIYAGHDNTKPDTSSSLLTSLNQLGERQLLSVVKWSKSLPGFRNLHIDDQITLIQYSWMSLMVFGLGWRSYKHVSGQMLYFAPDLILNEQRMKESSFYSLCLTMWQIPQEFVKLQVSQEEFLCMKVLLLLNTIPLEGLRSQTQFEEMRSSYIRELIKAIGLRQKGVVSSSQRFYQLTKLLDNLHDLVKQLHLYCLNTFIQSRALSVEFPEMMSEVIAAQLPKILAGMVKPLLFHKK
Chain of Estrogen receptor (Homo sapiens) (P03372 whole entry, looked up): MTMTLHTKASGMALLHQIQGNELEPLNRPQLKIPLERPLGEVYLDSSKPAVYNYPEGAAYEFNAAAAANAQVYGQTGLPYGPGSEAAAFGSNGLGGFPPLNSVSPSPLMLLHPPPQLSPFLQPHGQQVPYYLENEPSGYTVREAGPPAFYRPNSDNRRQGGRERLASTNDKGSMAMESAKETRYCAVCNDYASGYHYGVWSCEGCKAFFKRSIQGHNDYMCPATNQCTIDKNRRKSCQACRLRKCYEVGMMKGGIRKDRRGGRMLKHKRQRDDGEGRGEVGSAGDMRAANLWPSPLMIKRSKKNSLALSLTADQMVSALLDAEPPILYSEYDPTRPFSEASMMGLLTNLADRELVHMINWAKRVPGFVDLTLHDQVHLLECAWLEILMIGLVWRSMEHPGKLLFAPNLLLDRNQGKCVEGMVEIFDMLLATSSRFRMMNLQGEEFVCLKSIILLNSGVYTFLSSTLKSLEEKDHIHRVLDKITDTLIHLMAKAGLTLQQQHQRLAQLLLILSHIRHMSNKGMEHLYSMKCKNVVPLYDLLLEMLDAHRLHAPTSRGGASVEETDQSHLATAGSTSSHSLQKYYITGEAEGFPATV
Chain of Thyrotropin receptor (Homo sapiens) (P16473 whole entry, looked up): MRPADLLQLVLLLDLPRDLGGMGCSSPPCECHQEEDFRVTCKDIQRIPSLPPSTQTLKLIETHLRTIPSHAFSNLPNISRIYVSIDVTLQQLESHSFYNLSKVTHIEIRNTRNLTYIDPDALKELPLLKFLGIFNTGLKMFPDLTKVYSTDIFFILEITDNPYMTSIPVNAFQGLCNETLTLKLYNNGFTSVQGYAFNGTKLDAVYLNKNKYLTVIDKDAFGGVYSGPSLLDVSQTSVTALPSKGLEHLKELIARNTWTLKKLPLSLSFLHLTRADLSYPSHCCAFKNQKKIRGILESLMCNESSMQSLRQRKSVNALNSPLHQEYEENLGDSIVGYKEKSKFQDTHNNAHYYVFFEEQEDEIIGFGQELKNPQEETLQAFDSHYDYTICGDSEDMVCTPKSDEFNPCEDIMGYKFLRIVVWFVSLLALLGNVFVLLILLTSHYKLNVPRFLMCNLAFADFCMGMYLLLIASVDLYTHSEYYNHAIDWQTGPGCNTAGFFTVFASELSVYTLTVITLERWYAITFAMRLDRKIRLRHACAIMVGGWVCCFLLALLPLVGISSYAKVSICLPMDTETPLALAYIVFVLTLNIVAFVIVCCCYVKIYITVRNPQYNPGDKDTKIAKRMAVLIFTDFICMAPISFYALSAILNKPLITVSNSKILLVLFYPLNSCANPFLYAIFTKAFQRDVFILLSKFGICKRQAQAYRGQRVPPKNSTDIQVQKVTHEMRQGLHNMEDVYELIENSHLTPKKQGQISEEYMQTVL
Chain of Thyrotropin-releasing hormone receptor (Homo sapiens) (P34981 whole entry, looked up): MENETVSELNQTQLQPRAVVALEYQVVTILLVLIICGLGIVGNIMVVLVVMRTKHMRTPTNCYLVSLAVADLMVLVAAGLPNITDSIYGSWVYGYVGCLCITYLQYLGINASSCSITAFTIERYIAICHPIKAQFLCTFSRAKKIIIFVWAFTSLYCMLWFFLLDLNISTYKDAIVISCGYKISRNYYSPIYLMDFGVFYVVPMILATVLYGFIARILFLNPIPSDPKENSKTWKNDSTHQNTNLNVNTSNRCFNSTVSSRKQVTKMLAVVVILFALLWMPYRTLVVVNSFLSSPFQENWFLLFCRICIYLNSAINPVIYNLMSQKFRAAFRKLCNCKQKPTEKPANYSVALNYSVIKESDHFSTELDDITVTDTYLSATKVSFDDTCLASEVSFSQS
Chain of Estrogen receptor beta (Homo sapiens) (Q92731 whole entry, looked up): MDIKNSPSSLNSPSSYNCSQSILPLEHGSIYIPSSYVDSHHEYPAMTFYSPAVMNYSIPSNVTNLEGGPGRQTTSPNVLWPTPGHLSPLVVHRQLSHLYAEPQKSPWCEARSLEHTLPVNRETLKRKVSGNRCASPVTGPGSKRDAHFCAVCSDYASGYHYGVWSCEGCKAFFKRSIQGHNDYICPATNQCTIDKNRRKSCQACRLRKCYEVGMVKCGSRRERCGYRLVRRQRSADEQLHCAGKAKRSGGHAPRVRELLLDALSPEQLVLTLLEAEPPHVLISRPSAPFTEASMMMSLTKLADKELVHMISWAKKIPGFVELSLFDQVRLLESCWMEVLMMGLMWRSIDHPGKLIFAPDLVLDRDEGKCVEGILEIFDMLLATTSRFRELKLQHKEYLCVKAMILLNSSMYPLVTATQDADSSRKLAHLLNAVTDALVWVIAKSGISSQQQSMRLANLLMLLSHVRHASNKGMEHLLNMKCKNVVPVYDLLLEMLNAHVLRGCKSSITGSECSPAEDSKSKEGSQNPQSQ

Consider `CC(Cl)C(C)Cl` (centres undefined), for which the Potency entry in test [1], in test [2], in test [3], in [4], in test [5] and in test [6] was “inactive” each time. For the same compound, the Potency entry in test [7], in [8], in [9], in [10], in test [11] and in test [12] was “inactive” throughout. Further, the Potency entry in test [13], in test [14] and in test [16] was “inactive” in each case. For the same compound, in test [15], the compound was classed as inactive.

For `CCn1cc[n+](C)c1`, the Potency entry in [1], in [5], in test [6], in test [8], in test [10] and in test [11] was “inactive” throughout. Moreover, the Potency result in test [12], in [13] and in test [14] was “inactive” each time. Besides, the Potency entry in test [17] is “inactive and 19.3 µM (active) and 38.8 µM (active)”; in [4], “inactive and 27.6 µM (active)”; in [9] it was “inactive and 15.3 µM (active)”. Also, the compound was called inactive in test [15].

As to `O=C(CBr)c1ccccc1`, the Potency result in [1], in test [4], in test [5], in [6], in test [7] and in test [19] was “inactive” in each case. Moreover, the Potency entry in test [8], in test [9], in [10], in [11], in test [12] and in test [13] was “inactive” each time. Also, the Potency result in test [14] and in test [16] was “inactive” each time. In addition, the Potency in test [17] is 34.6 µM (active). In addition, the compound was called inactive in test [18] and in test [15].

Regarding `[CH3][Sn]([CH3])([Cl])[Cl]`, the Potency in [1] was 7.82 µM (active) and 24.3 µM (active); in test [17], 2.43 µM (active). The Potency result in test [4], in test [5], in test [6], in test [9], in test [10] and in [11] was “inactive” each time. Moreover, the Potency result in test [12], in test [13], in test [14] and in test [16] was “inactive” throughout. Besides, the outcome in test [15] was inactive.

As to `NNC(=O)c1cccnc1`, the Potency result in [1], in test [17], in [4], in test [5], in test [6] and in test [7] was “inactive” throughout. The Potency result in test [19], in test [8], in [9], in [10], in test [11] and in test [12] was “inactive” throughout. For the same compound, the Potency entry in test [13], in [14] and in test [16] was “inactive” in each case. The result in [18] and in test [15] was inactive.

For the compound `CC(C)O.CC(C)O.OCCN(CCO)CCO.OCCN(CCO)CCO.[Ti]`, the Potency result in [1], in test [17], in test [5], in test [6], in test [19] and in test [8] was “inactive” throughout. In addition, the Potency entry in [9], in test [10], in [11], in [12], in test [13] and in test [14] was “inactive” each time. Also, the compound was classed as inactive in test [18] and in test [15].

Consider `Cn1cc[n+](C)c1` (tested in a mixture with another compound), for which the Potency result in test [1], in [17], in test [4], in test [5], in test [6] and in test [7] was “inactive” each time. The Potency entry in test [19], in test [8], in test [9], in test [10], in [11] and in test [12] was “inactive” throughout. Further, the Potency result in test [13], in [14] and in test [16] was “inactive” each time. Also, the outcome in test [18] and in [15] was inactive.

Regarding `CNP(=O)(OC)Oc1ccc(C(C)(C)C)cc1Cl` (centres undefined), the Potency entry in test [1], in test [4], in test [5], in test [6], in test [19] and in test [8] was “inactive” each time. Also, the Potency entry in test [9], in test [13], in test [14] and in test [16] was “inactive” each time. Besides, in test [17], the Potency is 27.3 µM (active). The result in [18] and in test [15] was inactive.

In the case of `BrCCCCBr`, the Potency result in test [1], in [17], in test [4], in test [5], in test [6] and in test [7] was “inactive” throughout. Moreover, the Potency result in test [19], in test [8], in test [11], in test [12], in [14] and in test [16] was “inactive” in each case. The result in [18] and in test [15] was inactive.

These data come from PubChem BioAssay (Tox21).
